# Counter-ions that a name gives are not always drawn.
# Tested on: OCI-AML2
# Assay: cell viability relative to vehicle control; higher = less cytotoxic
# Details: 10 µM; SRSF2 genotype: wt/wt
# Outline: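 Each screen used CRISPR-edited mutant and wild-type clones from four leukaemia lines. Compounds were acoustically dispensed at a single 10 µM dose, and CellTiter-Glo luminescence was read after 48 h with the supernatant first removed. Viability was analysed in Genedata Screener and given as percent of the on-plate vehicle control.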
row,Structure (SMILES),cell viability [%]
1,Cc1ccc2nc(NC(=O)CSc3nc4c(c(=O)n3-c3ccccc3)SCC4)sc2c1,104
2,COC(=O)C1=C(C)NC(C)=C(C(=O)OCCN(C)Cc2ccccc2)C1c1cccc([N+](=O)[O-])c1 (stereo not given) [Nicardipine HCl],85
3,O=C(O)c1cccnc1Nc1cccc(C(F)(F)F)c1 [Niflumic acid],104
4,Cc1cc(Nc2cc(N3CCN(C)CC3)nc(/C=C/c3ccccc3)n2)n[nH]1 [ENMD-2076 L-(+)-Tartaric acid],14.7
5,CC(C)[C@H]1CC[C@H](C(=O)N[C@H](Cc2ccccc2)C(=O)O)CC1 [Nateglinide (Starlix)],97.5
6,O=C1C[C@@H](c2ccc(O)cc2)Oc2cc(O)cc(O)c21 [Naringenin],96.7
7,C=CC(=O)N1CCC[C@@H](n2nc(-c3ccc(Oc4ccccc4)cc3)c3c(N)ncnc32)C1,53.1
8,CC(=O)OC(CC(C)C1=C2CC(O)C3C4(C)CCC(=O)C(C)(C)C4CCC3(C)C2(C)CC1)C1OC1(C)C (stereo not given) [Alisol B Acetate],68.6
9,CC(=O)Nc1cccc2c1c(Sc1ccc(Cl)cc1)c(C)n2CC(=O)O,108
10,Cc1cc(NS(=O)(=O)c2ccc(N)cc2)no1 [Sulfamethoxazole sodium],109
11,C[C@@H]1O[C@@H](O[C@H]2[C@H](Oc3cc(O)c4c(c3)O[C@H](c3ccc(O)cc3)CC4=O)O[C@H](CO)[C@@H](O)[C@@H]2O)[C@H](O)[C@H](O)[C@H]1O [Naringin (Naringoside)],100
12,C[C@]12CC[C@H](O)CC1=CC[C@@H]1[C@@H]2CC[C@]2(C)C(n3cnc4ccccc43)=CC[C@@H]12 [Galeterone (TOK-001)],80.1
13,COc1cc(C(=O)N(CCCc2ccccc2)Cc2ccc(CC(=O)O)cc2)cc(OC)c1C,100
14,Oc1ccc(OC2CCCCO2)cc1 (stereo not given) [Deoxyarbutin],83.2
15,NS(=O)(=O)c1ccccc1 [Benzenesulfonamide],91.7
16,COc1ccc([C@@H]2CC(=O)c3c(O)cc(O[C@@H]4O[C@H](CO)[C@@H](O)[C@H](O)[C@H]4O[C@@H]4O[C@@H](C)[C@H](O)[C@@H](O)[C@H]4O)cc3O2)cc1 [Poncirin],96
17,CC(=O)Oc1cc(C(F)(F)F)ccc1C(=O)O [Triflusal],102
18,OC1OC[C@@H](O)[C@@H](O)[C@@H]1O (stereo partly drawn) [D(-)-Arabinose],117
19,CC[C@@H]([C@H](C)O)n1ncn(-c2ccc(N3CCN(c4ccc(OC[C@@H]5CO[C@@](Cn6cncn6)(c6ccc(F)cc6F)C5)cc4)CC3)cc2)c1=O [Posaconazole],23.9
20,Nc1nc(-c2nn(Cc3ccccc3F)c3ncccc23)ncc1C1CC1,86.4

row,Structure (SMILES),cell viability [%]
1,COc1cc2c(cc1OC)[C@@H](Cc1ccc(O)c(Oc3cc4c(cc3OC)CCN(C)[C@@H]4Cc3ccc(O)cc3)c1)N(C)CC2 [Liensinine],59.9
2,NC(=O)c1cnccn1 [Pyrazinamide (Pyrazinoic acid amide)],109
3,CC(C)(C)NS(=O)(=O)c1cncc(-c2cc(F)c3nc(N)nn3c2)c1,80.8
4,CC(=O)O[C@@H]1C[C@@]23C[C@@]24CC[C@H](O[C@@H]2OC[C@@H](O)[C@H](O)[C@H]2O)C(C)(C)[C@@H]4CC=C3[C@]2(C)C[C@@H]3OC4(C[C@@H](C)[C@@H]3[C@@]12C)OC(O)C1(C)OC41 (stereo not given in full) [Cimicifugoside],96
5,O=C(O)c1ccc(CN2CCC(CN[C@@H]3C[C@H]3c3ccccc3)CC2)cc1,91.6
6,CN1C(N)=N[C@](C)(c2cc(NC(=O)c3ccc(F)cn3)ccc2F)CS1(=O)=O [Verubecestat (MK-8931)],97.1
7,O=C[C@H](O)[C@@H](O)[C@H](O)CO [Xylose],88.2
8,COc1ccc(CCNCC(O)COc2cccc(C)c2)cc1OC (stereo not given) [Bevantolol hydrochloride],84.8
9,C/C=C1\[C@H]2C=C(C)C[C@]1(N)c1ccc(=O)[nH]c1C2 [(-)-Huperzine A (HupA)],103
10,COC(=O)CCC(C)C1CCC2C3C(O)CC4CC(O)CCC4(C)C3CC(O)C12C (stereo not given) [Methyl Cholate],81.8
11,Cc1cccc(C)c1NC(=O)c1cc(S(N)(=O)=O)c(Cl)cc1O [Xipamide],106
12,Cn1nnc2c(C(N)=O)ncn2c1=O [Temozolomide],96.6
13,COc1ccc(Oc2cc(NCCC(F)(F)F)c3ncc(-c4ccc(C(=O)NC5CC5)c(C)c4)n3n2)c(F)c1F,72.9
14,NC(=O)Cc1c[nH]c2ccccc12 [Indole-3-acetamide],115
15,COc1ccc(CC(=O)O)cc1OC [Homoveratrumic acid],99
16,COc1ccc2c(c1O)-c1c(O)c(OC)cc3c1[C@H](C2)[N+](C)(C)CC3 [Magnoflorinechloride],98.7
17,CC(c1cc2ccccc2s1)N(O)C(N)=O (stereo not given) [Zileuton],97.4
18,Cc1c(C(=O)N2CCOc3ccc(-c4ccc(N)nc4)cc3C2)ccc(S(C)(=O)=O)c1F,67.8
19,CC(C)(Oc1ccc(Cl)cc1)C(=O)OCCOC(=O)c1cccnc1 [Etofibrate],77.5
20,COc1cc(-c2oc3cc(O)cc(O)c3c(=O)c2OC2OC(COC3OC(C)C(O)C(O)C3O)C(O)C(O)C2OC2OC(C)C(O)C(O)C2O)ccc1O (stereo not given) [Typhaneoside],105
